Screening results from PubChem.
A selection: hits, their analogues and other compounds. The true share with any hit is near 2.9%.
S1P4 antag – blocks the human S1P4 receptor. inhibition, % at 4.98 µM. 220,000 tested, 0.26% active. O95977. S1P4-expressing cells, antagonist mode, reporter read-out; in the data active = inhibition above about 29%
S1P4 agonist – human S1P4 receptor agonism; 220,000 tested, 0.35% active; S1P4-expressing cell line, agonist reporter assay; activation, % at 4.98 µM; O95977; AID 1509; in the data active = activation above about 11%
S1P3 antagonist – blocks the human S1P3 receptor. AID 485. CHO S1P3 NFAT-BLA reporter, FRET fluorescence, antagonist mode. inhibition, % at 4.98 µM. 170,000 tested, 0.27% active. Q99500;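 active = inhibition above the plate cutoff, the mean inhibition of test wells on that plate plus 3 SD, cut at about 28% in these data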;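 also: cells challenged with S1P at its EC80 of 0.8 µM; blue over green emission ratio from cleaved BLA substrate after 4 h stimulation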
Target sequence (Q99500 whole entry, looked up): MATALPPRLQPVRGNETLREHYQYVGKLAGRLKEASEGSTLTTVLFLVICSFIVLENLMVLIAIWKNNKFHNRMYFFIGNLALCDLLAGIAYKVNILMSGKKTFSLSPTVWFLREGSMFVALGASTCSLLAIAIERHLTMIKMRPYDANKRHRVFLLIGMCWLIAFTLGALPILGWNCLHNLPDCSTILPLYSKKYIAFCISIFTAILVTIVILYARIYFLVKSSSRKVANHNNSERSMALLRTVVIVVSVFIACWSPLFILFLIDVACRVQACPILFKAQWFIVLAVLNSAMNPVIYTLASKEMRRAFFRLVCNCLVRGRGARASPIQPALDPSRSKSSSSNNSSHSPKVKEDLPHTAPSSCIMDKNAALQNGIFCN
HSF1 inh – HSF1 inhibition; NIH3T3-HGL HSE-luciferase, MG132-induced, luminescence 8 h; stronger effect = lower value; 300,000 tested, 0.77% active; AID 2098; activity change, negative = inhibition, % at 7.5 µM (by protocol);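 active = more than half of replicate wells show activity change below -50%, luminescence cut by over half; inconclusive = some wells, but at most half, below -50%; inactive = no replicate well below -50%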;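 also: luciferase reports HSF-1 transcriptional activity via heat shock element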
Hsp70 act – switches on Hsp70 transcription; HeLa Hsp70 promoter luciferase reporter, luminescence; scaled: vehicle 0, proteasome-inhibitor control 100%; activation, % at 10 µM; 200,000 tested, 0.04% active;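 active = activation above the mean across all tested compounds plus 3 SD, cutoff set per campaign, cut at about 5.5% in these data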
HSF1 activator – increases HSF-1 driven luciferase reporter signal; 300,000 tested, 1.7% active; NIH3T3-HGL HSF-1 luciferase reporter, MG132, 8 h; 100% = twice DMSO control signal; activation, % at 9 µM;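 active = mean replicate activation of at least 50% with a set share of replicates each reaching 50%; inconclusive = only one of those two conditions met; inactive = mean below 50% and too few replicates reaching it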
S1P4 agonist cf – human S1P4 agonism, confirmation | shares compounds with S1P4 agonist | AID 1523 | S1P4 agonist cell-based reporter assay | 740 tested, 7% active | activation, % at 4.98 µM; in the data active = activation above about 12%
S1P1 agonist – human S1P1 agonism as S1P4 agonist counter-screen; shares compounds with S1P4 agonist; S1P1 agonist cell-based assay, activation; activation, % at 4.98 µM; 740 tested, 4% active; in the data active = activation above about 21%
Target sequence (P21453 whole entry, looked up): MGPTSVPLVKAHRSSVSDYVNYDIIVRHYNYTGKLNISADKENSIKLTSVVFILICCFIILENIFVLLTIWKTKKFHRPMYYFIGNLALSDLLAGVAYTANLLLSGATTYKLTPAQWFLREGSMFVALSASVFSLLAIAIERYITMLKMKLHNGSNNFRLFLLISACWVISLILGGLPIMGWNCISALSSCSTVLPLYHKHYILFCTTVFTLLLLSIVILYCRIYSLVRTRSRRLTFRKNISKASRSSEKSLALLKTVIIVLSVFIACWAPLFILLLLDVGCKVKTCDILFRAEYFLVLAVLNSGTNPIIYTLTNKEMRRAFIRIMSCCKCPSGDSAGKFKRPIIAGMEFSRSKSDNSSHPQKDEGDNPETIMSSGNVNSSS
Each line names hits and unclear results; the compound was inactive in the other large screens (follow-up assays come after a bar, where shown).

COc1ccc(C2=Nn3c(nnc3-c3ccccn3)SC2)cc1OC	none (no result: S1P3 antagonist)
Cc1ccc(NC(=O)Cn2cc3c(n2)CCC(C)C3)cc1 (stereo unspecified)	S1P4 agonist 27 | S1P4 agonist cf inactive | S1P1 agonist inactive
COc1cc2ccccc2nn1	none (no result: Hsp70 act)
COc1ccc(-c2n[nH]c(=S)n2-c2ccccc2C)cc1OC	none (no result: S1P4 antag, S1P4 agonist, S1P3 antagonist, Hsp70 act)
O=C(Nc1ccnn1C1CCN(Cc2ccc(O)c(Cl)c2)CC1)C1CCCC1	none (no result: S1P4 antag, S1P4 agonist, S1P3 antagonist, Hsp70 act)
CN1C(=O)OC2(C)CCc3ccccc3C12C (stereo unspecified)	S1P4 agonist 22 | S1P4 agonist cf inactive | S1P1 agonist inactive
COc1ccc(N=c2oc3cc(O)ccc3cc2C(=O)NCC2CCCO2)c(OC)c1 (stereo unspecified)	S1P4 agonist 71 | S1P4 agonist cf inactive | S1P1 agonist inactive
O=C(CN1CCOCC1)N/N=C/c1ccc(-c2cccc(Cl)c2Cl)o1	none (no result: Hsp70 act)
O=C(COC(=O)CCc1nc2ccccc2s1)NC(=O)NCc1ccco1	S1P4 agonist 17 | S1P4 agonist cf inactive | S1P1 agonist inactive
CCOc1ccccc1N=c1oc2cc(O)ccc2cc1C(=O)NCC1CCCO1 (stereo unspecified)	S1P4 agonist 61 (no result: S1P3 antagonist) | S1P4 agonist cf inactive | S1P1 agonist inactive
CCc1ccc(/C(C)=N/NC(=O)c2ccccn2)cc1	S1P4 agonist 12 | S1P4 agonist cf inactive | S1P1 agonist inactive
Cc1nn(-c2ccc(F)cc2)c(Cl)c1/C=C/C(=O)N1CCNC(=O)C1	none
COc1ccc(/C=C/C(=O)c2cc(F)ccc2OC(=O)c2ccccc2)cc1OC	none (no result: S1P3 antagonist)
CC(=O)NCCCc1nc2ccccc2n1Cc1c(F)cccc1Cl	S1P4 agonist 52 (no result: Hsp70 act) | S1P4 agonist cf inactive | S1P1 agonist inactive
Cc1ccc(-c2c(C(=O)N/N=C/C3CC=CCC3)nnn2-c2nonc2N)cc1 (stereo unspecified)	none (no result: S1P4 antag, S1P4 agonist, S1P3 antagonist, Hsp70 act)
O=C(CSc1ccc(-c2cccs2)nn1)Nc1ccccc1	S1P4 agonist 35 | S1P4 agonist cf inactive | S1P1 agonist inactive
O=c1c2c3c(sc2nc2sc(CN4CCOCC4)cn12)CCCC3	S1P4 agonist 41 (no result: HSF1 inh, HSF1 activator) | S1P4 agonist cf inactive | S1P1 agonist inactive
COc1ccccc1CNC(=O)c1ccc(NS(C)(=O)=O)cc1	none
COc1ccc2nc(NC(=O)CSc3cn[nH]n3)sc2c1	none (no result: S1P4 antag, S1P4 agonist, S1P3 antagonist, Hsp70 act)
COC(=S)Nc1cccc(C(F)(F)F)c1	none (no result: Hsp70 act)
COc1cccc(C(=O)NNC(=O)Cc2cccs2)c1	S1P4 agonist 24 | S1P4 agonist cf inactive | S1P1 agonist inactive
CC(/C=N/NC(=O)c1ccccc1C)=C\c1ccccc1	none (no result: S1P4 antag, S1P4 agonist, S1P3 antagonist, Hsp70 act)
COc1cc(C2NC(=S)NC(C)=C2C(=O)Nc2cc(C)cc(C)c2)ccc1O (stereo unspecified)	S1P4 agonist 33 (no result: Hsp70 act) | S1P4 agonist cf inactive | S1P1 agonist inactive
Oc1ccc(/C=N/Nc2ccc(C(F)(F)F)cn2)c(O)c1	none (no result: S1P4 antag, S1P4 agonist, S1P3 antagonist, Hsp70 act)
Cc1ccc(NC(=O)c2ccc(N/N=C/c3cccc(O)c3)c([N+](=O)[O-])c2)cc1	S1P4 agonist 14 (no result: S1P3 antagonist) | S1P4 agonist cf inactive | S1P1 agonist inactive
Cc1nc(-c2ccncc2)sc1C(=O)Nc1ccc(Br)cc1	S1P4 agonist 20 | S1P4 agonist cf inactive | S1P1 agonist inactive
COc1ccc(NC(=O)c2ccc3c(=O)n(-c4ccc(OC)cc4OC)c(=S)[nH]c3c2)c(OC)c1	none
COc1ccc(/C=C2\SC(=S)N(CCCC(=O)Nc3ccc(O)cc3)C2=O)cc1	none (no result: Hsp70 act)
O=c1cc(-c2ccc([N+](=O)[O-])cc2)c2ccc(O)cc2o1	S1P4 agonist 12 | S1P4 agonist cf inactive | S1P1 agonist inactive
CC1=C(C)CC(C(=O)NCc2cccc(Cl)c2)C(C(=O)O)C1 (stereo unspecified)	none (no result: S1P4 antag, S1P4 agonist, S1P3 antagonist, Hsp70 act)
CCOC(=O)c1sc(NC(=S)NC(=O)c2ccco2)nc1C	S1P4 agonist 34 | S1P4 agonist cf inactive | S1P1 agonist inactive
C=CCN1C(=O)c2ccccc2Sc2ccc(C(=O)NCC(OC)OC)cc21	none (no result: S1P4 antag, S1P4 agonist, S1P3 antagonist, Hsp70 act)
CCCCN(CC)C(=O)c1ccc(Cl)cc1	none
Cc1cc(C)cc(NC(=S)Nc2ccccn2)c1	none
Cc1cccc(NC(=O)CSc2nnc(C3CC3)n2CC2CCCO2)c1C (stereo unspecified)	none (no result: S1P4 antag, S1P4 agonist, S1P3 antagonist, Hsp70 act)
COc1cccc(C2=NOC(C(=O)N3CCN(C(=O)c4ccco4)CC3)C2)c1 (stereo unspecified)	S1P4 agonist 37 | S1P4 agonist cf inactive | S1P1 agonist inactive
CC(C)CCNC(=O)C(=O)NC1CCCC1	S1P4 agonist 57 | S1P4 agonist cf inactive | S1P1 agonist inactive
O=S(=O)(Nn1cnnc1)c1ccc(F)cc1	none
Cc1ccc(OCC(O)Cn2nc(C)cc2C)cc1 (stereo unspecified)	none
Cc1ccc(S(=O)(=O)NC(=O)c2cc(C)n(C3CC3)c2C)cc1	none
Cc1nc2cc(NC(=O)NCc3ccco3)ccc2o1	S1P4 agonist 20 | S1P4 agonist cf inactive | S1P1 agonist inactive
CCCCS(=O)(=O)/C=C\C1C2C=CC(C2)C1S(=O)(=O)CCCC (stereo unspecified)	none
CCN(CC)C(=O)Cn1c(=O)n(CCCCCC(=O)Nc2ccccc2)c(=O)c2sccc21	S1P4 agonist 12 | S1P4 agonist cf inactive | S1P1 agonist inactive
CCN(C(=S)Nc1ccc(C(C)=O)cc1)C1CCCCC1	S1P4 agonist 42 | S1P4 agonist cf inactive | S1P1 agonist inactive
COCCSc1ccccc1C(=O)N1CCN(Cc2ccccc2)CC1	S1P4 agonist 13 | S1P4 agonist cf inactive | S1P1 agonist inactive
CCN(CC(=O)NC(C)C)C(=O)c1ccc(Cl)cc1	S1P4 agonist 18 | S1P4 agonist cf inactive | S1P1 agonist inactive
O=c1c2[nH]c3ccccc3c2ncn1CCC1=CCCCC1	S1P4 agonist 17 | S1P4 agonist cf inactive | S1P1 agonist inactive
Cn1cccc1C(=O)C(=O)Nc1cccc(Cl)c1Cl	S1P4 agonist 20 (no result: S1P3 antagonist) | S1P4 agonist cf inactive | S1P1 agonist inactive
CCOc1ccc(S(=O)(=O)NCc2ccccc2)cc1C(N)=O	S1P4 agonist 11 | S1P4 agonist cf inactive | S1P1 agonist inactive
CC(C)CCNCC1OCc2ccccc2CO1	none
Cc1ccccc1NS(=O)(=O)c1cc(OCC(N)=O)c(C)cc1Cl	S1P4 agonist 15 | S1P4 agonist cf inactive | S1P1 agonist inactive
Cc1onc(-c2ccccc2)c1C(=O)NCCN1CCOCC1	S1P4 agonist 17 | S1P4 agonist cf inactive | S1P1 agonist inactive
O=C(N/N=C1\CCCc2ccccc21)c1ccc([N+](=O)[O-])cc1	S1P4 agonist 12 (no result: S1P3 antagonist) | S1P4 agonist cf inactive | S1P1 agonist inactive
